Source: PubChem BioAssay
Sampled rows, rich in hits. Any-hit rate of the full collection: about 6.5%.
VACV mCherry inh: inhibitors of vaccinia virus infection (mCherry reporter signal); Potency, µM (titrated, usually from 36.5 µM), for inactives: top-dose activity change, negative = inhibition, hits mostly inhibitors; Vaccinia virus mCherry reporter infection, fluorescence; hit rate 0.63% among 310,000; calls by dose curve; tested in A549 cells; also: potency is read from the fitted curve at half-maximal effect; nearly all actives have a fitted effect of over 35% in size
VACV Venus inh: inhibitors of vaccinia virus (Venus reporter); Vaccinia virus Venus reporter expression, fluorescence; Potency, µM (doses to about 36.5 µM), for inactives: at the top dose activity change, negative = inhibition, actives largely listed as inhibitors; hit rate 0.46% among 330,000; calls by dose curve; tested in A549 cells; also: potency is read from the fitted curve at half-maximal effect; nearly all actives have a fitted effect of over 30% in size
FMDV antiviral: foot and mouth disease virus antiviral activity; Potency, µM (series often up to 57.9 µM), for the others: at the highest dose activity change, negative = inhibition, hits mostly inhibitors; hit rate 1.2% among 410,000; FMDV antiviral cell-based qHTS; AID 1159524; calls by dose curve; tested in HEK293T cells; also: read-out not given here; potency is read from the fitted curve at half-maximal effect; nearly all actives have a fitted effect of over 45% in size
Marburg entry inh: Marburg virus entry inhibition. Marburg virus pseudotyped entry inhibition, cell reporter. Potency, µM (series often up to 37.8 µM), inactives show at the highest dose activity change, negative = inhibition, most hits filed as inhibitors. hit rate 1.8% among 300,000. AID 540276; calls by dose curve; tested in HEK293 cells; also: potency is read from the fitted curve at half-maximal effect
Lassa entry inh: inhibitors of Lassa virus binding or cell entry; Lassa virus pseudotype entry inhibition, cell reporter; Potency, µM (highest dose often 37.9 µM), without a hit: at the top dose activity change, negative = inhibition, most hits filed as inhibitors; hit rate 1.2% among 300,000; AID 540256; calls by dose curve; tested in HEK293 cells; also: potency is read from the fitted curve at half-maximal effect; nearly all actives have a fitted effect of over 50% in size
HCMV antiviral: human cytomegalovirus inhibition. hit rate 4.5% among 410,000. HFF cells, HCMV-luciferase reporter, 72 h; active compounds read low. activity change, negative = inhibition, % at 57.5 µM. AID 1259415; in the data active = activity change below about -60%; inconclusive = no clear call, values can overlap the other calls; inactive = above about -39%
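Luciferase read-out from HCMV-luciferase-infected HFFs (MOI 1 PFU/cell) 72 h post infection at 37C; compounds added after 16 h cell attachment; activity normalized between buffer-only basal and Salinomycin (10uM) inhibitor controls.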
Active calls of the source: *; i = inactive; ? = inconclusive; / = no result given; [ ] = dose if it differs, or a comment. % is scaled to controls: 0 for no effect and ±100 for the full control effect.

SMILES	VACV mCherry inh	VACV Venus inh	FMDV antiviral	Marburg entry inh	Lassa entry inh	HCMV antiviral
CC(Oc1cccc(Cl)c1)C(=O)Nc1nc(-c2ccccn2)cs1 (stereo not drawn)	11µM*	?	?	?	?	-72*
O=C(COC(=O)c1ccc2ccccc2n1)Nc1cccc(S(=O)(=O)NC2=NCCCCC2)c1	/	/	16%	2%	6%	86
CCOc1ccc(-c2cn(-c3ccccc3OC)c(=S)[nH]2)cc1	-28%	-18%	-7%	?	-17%[46.1 µM]	-80*
COc1ccccc1C(=O)NC(=S)Nc1ccc(NC(=O)c2ccco2)cc1	-3%	-3%	-2%	?	-2%[46.1 µM]	-75*
Cc1ccc(C)c(NC(=O)CN2CCSc3ccc(S(=O)(=O)N4CCCC4)cc32)c1	-1%	3%	-24%	/	?	0
O=C(NCc1ccc(F)cc1)[C@@H]1[C@@H](CO)[C@@H]2Cn3c(cccc3=O)[C@H]1N2CC1CCCC1	/	/	/	/	/	-2
COc1ccc(CN2CCC3(CCC(CNC(=O)C4CCCO4)O3)CC2)c(C)c1C (stereo not drawn)	-1%	45%	-16%	/	/	/
Nc1nc(N)c(-c2cccc(C(F)(F)F)c2)c(Cc2cccc(C(F)(F)F)c2)n1	4.5µM*	4µM*	-29%	?	?	-75*
COc1ccccc1C(=O)N1c2ncnn2C2(CCCCC2)[C@@H]2CCCC[C@@H]21	-13%	-6%	-16%	-9%[46.1 µM]	2%[46.1 µM]	-5
CC(C)NC[C@@H](O)COc1ccccc1-n1cccc1	/	/	-13%	/	/	/
COc1cc(CNCCc2c[nH]c3ccccc23)ccc1OCc1ccc(F)cc1	10µM*	?	-7%	?	-21%	17
O=C(Nc1ccccc1C(F)(F)F)N[C@H]1CC[C@@]23CCCN2C(=O)CCC[C@H]3C1Cc1ccccc1 (stereo partly drawn)	/	/	/	/	/	5
Cc1ccc(S(=O)(=O)NC(=O)Nc2ccc(N(C)C)cc2)cc1	?	?	24%	?	13µM*	-18
CCOC(=O)Cc1csc(N/N=C/c2cccc([N+](=O)[O-])c2)n1	-22%	-18%	0%	-20%[46.1 µM]	-25%	13
CC(C)(C)c1ccc(-c2cc(-c3ccccc3O)[nH]n2)cc1	-26%	?	-47%	?	?	-95*
O/N=C(/C[n+]1ccsc1)c1ccc(I)cc1	-7%	?	/	/	/	/
Nc1ccc(C(=O)OCC(=O)N2c3ccccc3Sc3ccccc32)cc1[N+](=O)[O-]	-9%	-20%	-8%	21µM*	16µM*	?
COc1ccc2c3n(nc2c1)C(C)CN=C3c1ccc(Cl)cc1 (stereo not drawn)	/	/	/	/	/	35
COC(=O)C(NC(=O)c1ccc(F)cc1)(Nc1ncc(S(=O)(=O)c2ccc([N+](=O)[O-])cc2)s1)C(F)(F)F (stereo not drawn)	11µM*	?	13µM*	?	?	-1
COc1ccc(-c2nn(CC(=O)NCCc3ccccc3)c(=S)n2C)cc1	-22%	-13%	20%	?	13µM*	-96*
CNC(=S)N1N=C(c2ccc(C)cc2)CC1c1ccc(Cl)cc1 (stereo not drawn)	/	/	-22%	?	9.2µM*	-6
Cc1csc(SCC(=O)Nc2cccc3nsnc23)n1	/	?	-9%	8%	?	-75*
Cc1ccc(NC(=O)c2cc([N+](=O)[O-])ccc2N2CCOCC2)cc1C	-17%	-13%	2%	7.1µM*	-14%[46.1 µM]	?
COc1cc(S(=O)(=O)N2CCOCC2)ccc1NC(=O)COC(=O)c1cc(OC)c(OC)c(OC)c1	i	-10%	2%	-25%	-13%	6
c1cncc(Nc2nc(-c3ccncc3)cs2)c1	/	/	7%	?	5%	12
SMILES	VACV mCherry inh	VACV Venus inh	FMDV antiviral	Marburg entry inh	Lassa entry inh	HCMV antiviral
CC(C)=CCCC(C)=CCON=C1C[C@@H](O)[C@@H](O)[C@@H]2[C@H]3C(=O)N(Cc4ccc5c(c4)OCO5)C(=O)[C@@H]3CC[C@@H]12	/	/	/	-44%[14.2 µM]	-1%[14.3 µM]	/
O=C(CSc1ccccc1)NCc1ccccc1	-6%	-22%	22%	10%	13%	28
CCOC(=O)N1CCC(NC(=O)c2cc3c(-c4ccc(OC)c(OC)c4)nn(C)c3s2)CC1	-11%	-1%	?	-22%	?	8
Cn1ccc2c(/C=C/c3ccc(F)cc3)cc3c(c21)C1CCC3O1 (stereo not drawn)	10%	-11%	-15%	/	/	-16
N#CC(C(=O)C1CCCCC1)c1nc2ccccc2[nH]1 (stereo not drawn)	-28%	-28%	/	1%	-20%	-99*
COC(=O)C1=C(C)N(Cc2ccco2)C(=O)/C1=C\c1ccc(N(C)C)cc1	-13%	9%	-12%	?	-6%	-23
COc1ccc(CNC(=O)CSCc2ccc(C)cc2)c(OC)c1	-3%	-3%	-8%	/	7%[46.1 µM]	5
CCc1nnc(NC(=O)COc2ccc(N(C)S(=O)(=O)c3ccc(C)cc3)cc2)s1	/	/	-13%	/	/	-102*
O=C(NCC1OCCc2ccccc21)c1ccc(NC(=O)c2ccc(Cl)cc2)cc1 (stereo not drawn)	?	?	0%	-18%	?	-82*
Cc1cc(OCC(=O)Nc2cccnc2)c2c(C)cc(=O)oc2c1	/	/	-15%	/	/	1
Cc1ccc2cc(/C=N/NC(=O)c3ccccc3O)c(Cl)nc2c1	-13%	-5%	?	?	0%	5
C[C@@H]1CN(Cc2ccc3c(c2)CN(Cc2cccn2-c2cccnc2)CCO3)C[C@H](C)O1	-19%	-14%	-4%	/	/	/
Cc1ccc(C(=O)OCn2ncc(Cl)c(Cl)c2=O)cc1	/	/	16µM*	15µM*	23µM*	-102*
CCn1c(SCC(=O)c2[nH]c(C)c(C(C)=O)c2C)nnc1-c1ccccc1	?	?	25µM*	?	-15%	-37
O=C(Nc1ncc(S(=O)(=O)c2ccc([N+](=O)[O-])cc2)s1)c1ccccc1F	-8%[7.34 µM]	2%[7.34 µM]	-28%	/	/	-15
CC(C)c1ccc(NC(=O)c2cc(S(=O)(=O)N3CCCC3)c[nH]2)cc1	-28%	-28%	-17%	/	/	-77*
Cc1sc(-c2cc3ccccc3oc2=O)nc1-c1ccc(Cl)cc1	0%	11%	-3%	/	13%[46.1 µM]	7
N=c1c2c(-c3ccccc3)c(-c3ccccc3)n(Cc3ccco3)c2ncn1CCO	-27%	?	?	?	?	-5
CN=C1N[C@H](c2ccccc2)N(c2ccccc2)S1	/	/	52%	/	/	/
COc1ccc(CN2CCC3(CC2)c2ccccc2[C@@H](NC(=O)c2ccco2)[C@@H]3OC)c(O)c1	-17%	-3%	-6%	/	/	/
CCN(CC)c1ccc2cc(-c3nnc(-c4ccccc4)o3)c(=O)oc2c1	-17%	-7%	3%	?	8%	81
